In the supplement of paper PMC3150612:
± gives the standard deviation of the averaged measurements.

Columns and labels:
[1] = tested on: Drosophila melanogaster; assay: olfactory response index (dipstick assay) (fraction of flies (RI; 1 aversion, 0.5 indifferent, 0 attraction)); higher = stronger aversion to the odorant; settings: odorant concentration: 1% v/v, male
[2] = tested on: Drosophila melanogaster; assay: as above; settings: odorant concentration: 1% v/v, female
[3] = genotype (tubulin-GAL4 x UAS-RNAi line; control = progenitor): A5
[4] = genotype (tubulin-GAL4 x UAS-RNAi line; control = progenitor): control
[5] = genotype (tubulin-GAL4 x UAS-RNAi line; control = progenitor): obp 18a
[6] = genotype (tubulin-GAL4 x UAS-RNAi line; control = progenitor): obp 22a
[7] = genotype (tubulin-GAL4 x UAS-RNAi line; control = progenitor): obp 28a
[8] = genotype (tubulin-GAL4 x UAS-RNAi line; control = progenitor): obp 56a
[9] = genotype (tubulin-GAL4 x UAS-RNAi line; control = progenitor): obp 56c
[10] = genotype (tubulin-GAL4 x UAS-RNAi line; control = progenitor): obp 56f
[11] = genotype (tubulin-GAL4 x UAS-RNAi line; control = progenitor): obp 57a
[12] = genotype (tubulin-GAL4 x UAS-RNAi line; control = progenitor): obp 57b
[13] = genotype (tubulin-GAL4 x UAS-RNAi line; control = progenitor): obp 58c
[14] = genotype (tubulin-GAL4 x UAS-RNAi line; control = progenitor): obp 59a
[15] = genotype (tubulin-GAL4 x UAS-RNAi line; control = progenitor): obp 83a
[16] = genotype (tubulin-GAL4 x UAS-RNAi line; control = progenitor): obp 83c
[17] = genotype (tubulin-GAL4 x UAS-RNAi line; control = progenitor): obp 93a
[18] = genotype (tubulin-GAL4 x UAS-RNAi line; control = progenitor): obp 99b
[19] = genotype (tubulin-GAL4 x UAS-RNAi line; control = progenitor): obp 56h
[20] = genotype (tubulin-GAL4 x UAS-RNAi line; control = progenitor): obp 58b

SMILES	olfactory response index [1, 3]	olfactory response index [1, 4]	olfactory response index [1, 5]	olfactory response index [1, 6]	olfactory response index [1, 7]	olfactory response index [1, 8]	olfactory response index [1, 9]	olfactory response index [1, 10]	olfactory response index [1, 11]	olfactory response index [1, 12]	olfactory response index [1, 13]	olfactory response index [1, 14]	olfactory response index [1, 15]	olfactory response index [1, 16]	olfactory response index [1, 17]	olfactory response index [1, 18]	olfactory response index [1, 19]	olfactory response index [2, 3]	olfactory response index [2, 4]	olfactory response index [2, 5]	olfactory response index [2, 6]	olfactory response index [2, 7]	olfactory response index [2, 8]	olfactory response index [2, 9]	olfactory response index [2, 10]	olfactory response index [2, 11]	olfactory response index [2, 12]	olfactory response index [2, 20]	olfactory response index [2, 13]	olfactory response index [2, 14]	olfactory response index [2, 15]	olfactory response index [2, 16]	olfactory response index [2, 17]	olfactory response index [2, 18]	olfactory response index [2, 19]
CCCCCC(C)=O [2-heptanone]	0.365 ± 0.086	0.0673 ± 0.066	0.32 ± 0.1	0.304 ± 0.1	0.331 ± 0.084	0.185 ± 0.082	0.239 ± 0.077	0.395 ± 0.14	0.214 ± 0.038	0.368 ± 0.13	0.328 ± 0.063	0.444 ± 0.12	0.339 ± 0.11	0.352 ± 0.13	0.345 ± 0.26	0.138 ± 0.044	0.393 ± 0.17	0.49 ± 0.16	0.483 ± 0.17	0.409 ± 0.092	0.417 ± 0.12	0.526 ± 0.081	0.392 ± 0.12	0.494 ± 0.073	0.452 ± 0.21	0.718 ± 0.062	0.571 ± 0.15	0.277 ± 0.015	0.272 ± 0.051	0.598 ± 0.13	0.4 ± 0.15	0.537 ± 0.17	0.443 ± 0.18	0.28 ± 0.017	0.513 ± 0.22
Cc1cnccn1 [2-methylpyrazine]	0.457 ± 0.04	0.104 ± 0.039	0.178 ± 0.049	0.155 ± 0.17	0.085 ± 0.043	0.176 ± 0.094	0.293 ± 0.15	0.151 ± 0.066	0.238 ± 0.096	0.261 ± 0.04	0.116 ± 0.1	0.397 ± 0.041	0.305 ± 0.16	0.218 ± 0.18	0.111 ± 0.044	0.1 ± 0.087	0.233 ± 0.078	0.623 ± 0.14	0.415 ± 0.074	0.358 ± 0.17	0.394 ± 0.084	0.527 ± 0.068	0.318 ± 0.099	0.458 ± 0.14	0.674 ± 0.013	0.532 ± 0.066	0.543 ± 0.082	0.159 ± 0.054	0.304 ± 0.15	0.552 ± 0.3	0.478 ± 0.062	0.431 ± 0.12	0.506 ± 0.13	0.381 ± 0.059	0.393 ± 0.099
CCOC(C)=O [ethyl acetate]	0.36 ± 0.22	0.266 ± 0.16	0.417 ± 0.15	0.176 ± 0.084	0.311 ± 0.18	0.0854 ± 0.099	0.17 ± 0.14	0.364 ± 0.31	0.236 ± 0.099	0.326 ± 0.14	0.181 ± 0.14	0.324 ± 0.23	0.21 ± 0.068	0.255 ± 0.11	0.352 ± 0.12	0.15 ± 0.14	0.227 ± 0.13	0.677 ± 0.11	0.639 ± 0.27	0.507 ± 0.12	0.669 ± 0.04	0.709 ± 0.13	0.486 ± 0.2	0.3 ± 0.1	0.559 ± 0.26	0.629 ± 0.015	0.61 ± 0.14	0.513 ± 0.31	0.561 ± 0.091	0.502 ± 0.25	0.471 ± 0.087	0.572 ± 0.0067	0.541 ± 0.13	0.2 ± 0.11	0.479 ± 0.06
